The results in this text go back to PubChem BioAssay AID651571 (The Scripps Research Institute Molecular Screening Center, 2012).

Molecules are shown by their SMILES. Screen size: about 1,500 compounds; about 1,300 (87%) were called active. Cut-off read from the data, not from the text of the source: active = inhibition above about 9%; inactive = the rest. So high a share suggests a set chosen from earlier hits. The list is a sample of the results.

The nature of this assay: PG9 antibody small-molecule binding – biochemical, TR-FRET, confirmation (AID 651571). To be noted: at 6.7 µM, active compounds read high. Background: Time-resolved FRET reads energy transfer from a long-lived donor to a nearby acceptor.
For the compound `CCN(CC)C(=O)c1ccc(NC(=O)c2sccc2-c2ccccc2)cc1`, the inhibition was 16.6% (active).
`N#CC1=C(N)Oc2c(c(=O)oc3ccccc23)C1c1ccccc1OC(=O)c1cccs1` (configuration not stated): the inhibition is 20.4% (active).

As usually defined, the inhibition is the percentage by which the read-out fell short of the control.
